# Assay results taken from PubChem BioAssay (NCI).
# Compounds without any hit were thinned out: in the full panel of roughly 83,000, 20% have a hit.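 In brief: 96-well plates, 48 h treatment, single concentration, percent growth endpoint.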 A number with no mark means an inactive call. The source made the active and inactive calls. How the source made its calls: active means growth percent below 10; inactive means the rest.
# System: NCI-H226 lung
# Assay: NCI-60 one-dose screen, 48 h (100 = growth as untreated, 0 = no growth, -100 = all killed)
# Conditions: 10 µM unless noted
row,SMILES,growth
1,O=[N+]([O-])c1cccc2cc(S(=O)(=O)O)ccc12,103%
2,COc1ccc(SC2c3ccc(O)cc3Oc3nc(N)c(C#N)c(N)c32)cc1 (stereo not drawn),117%
3,Nc1nccc2c1ccn2-c1cccc(NC(=O)c2ccc(N3CCOCC3)c(C(F)(F)F)c2)c1,35.8%
4,COc1ccc(OC)c(NCC(=O)n2nc(/C=C\c3ccc(O)c(OC)c3)cc2/C=C\c2ccc(O)c(OC)c2)c1,29%
5,O=C(Nc1ccc(-n2cc(-c3ccncc3)c(-c3ccc(O)c(Cl)c3)n2)cc1)c1cc(C(F)(F)F)cc(C(F)(F)F)c1,93.7%
6,CC(C)(C)OC(=O)N1CCN(CCn2cc(C(F)(F)F)c3c(Cl)ncnc32)CC1,108%
7,COc1cc([C@@H]2c3cc4c(cc3C(OC3O[C@@H]5COC(C)O[C@H]5[C@H](O)[C@H]3O)C3COC(=O)[C@@H]32)OCO4)cc(OC)c1O (stereo partly drawn),33.1%
8,CNCCCOc1c(Br)cc(CCNC(=O)/C(Cc2cc(Br)c(OC)c(Br)c2)=N/O)cc1Br,75.1%
9,CCCCCCCCN(CCCCCCCC)CC(O)c1cc(-c2ccccc2)nc2ccc(OC)cc12 (stereo not drawn),88.1%
10,CC(C)(C)NC(C1=CC(C)(C)c2ccccc2C1=O)c1ccccc1 (stereo not drawn),-68.6% (active)
11,CCOC(=O)C1CSC(C)(C(=O)OCC)N1 (stereo not drawn),95.5%
12,COc1ccc(-c2coc3c(CO)c(O)ccc3c2=O)cc1,61.7%
13,O=C(Cn1c2ccccc2c2ccncc21)N/N=C/c1c[nH]c2ccccc12,73.3%
14,CCCCC(=O)Nc1nc2ccc(SCCC)cc2s1,49.7%
15,O=C(COc1ccc(Cl)cc1Cl)N1N=C(c2ccc(Cl)cc2Cl)CC1(O)c1cc(F)c(Cl)cc1Cl (stereo not drawn),149%
16,Nc1nccc2c1ccn2-c1ccc(NC(=O)Nc2cccc(C(F)(F)F)c2)cc1,81.9%
17,COc1ccc(CNc2nc3ccccc3c3c(=O)c4ccccc4sc23)cc1OC,75.6%
18,O=C1CCC(=O)N1C1CCCCC1,97.1%
19,Nc1ccc(S(=O)(=O)Nc2ccnn2-c2ccccc2)cc1,106%
20,COc1ccc(C2=NN(C(=O)COc3ccc(Cl)cc3)C(O)(c3cc(F)c(Cl)cc3Cl)C2)cc1OC (stereo not drawn),82.2%

row,SMILES,growth
1,NCC(=O)NS(=O)(=O)OC[C@H]1O[C@@H](n2cnc3c(N)ncnc32)[C@H](O)[C@@H]1O,-54.6% (active)
2,CCCC(=O)Oc1ccc(/C(=C(\C)c2ccc(Cl)cc2)c2ccc(OCCN(CC)CC)cc2)cc1,68.4%
3,O=C(NCCNc1nccc(-c2c(-c3cccc(O)c3)nc3sccn23)n1)c1ccc(N2CCOCC2)c(C(F)(F)F)c1,69.5%
4,C#C[C@@]1(O)[C@@H](CO)O[C@@H](n2cc(Br)c3c(Cl)ccnc32)[C@@H]1O,47.2%
5,CN(C)c1ccc(/C=N/N=C(N)N)cc1,82.2%
6,C=C1c2c(Cl)ccc(O)c2C(O)=C2C(=O)[C@]3(O)C(O)=C(C(N)=O)C(=O)[C@@H](N(C)C)[C@@H]3[C@@H](O)[C@H]12,42.7%
7,O=C(Nc1ccccc1Cl)c1c[nH]c(=O)c(-c2ccc(N3CCCOC4(CC4)C3)cc2)c1,50.9%
8,Cc1ccc2oc(=O)cc(C3C(C#N)=C(N)Oc4c3ccc3ccccc43)c2c1 (stereo not drawn),87.1%
9,COc1ccc2c(-c3ccc(F)cc3)c(C#N)c(=NC(C)=O)oc2c1,89.6%
10,O=C(Nc1ccc(-n2ccc3c(NC(=O)c4ccccc4)ncnc32)cc1)c1cccc(C(F)(F)F)c1,70.8%
11,C=C1C(=O)O[C@H]2[C@H]1CC/C(COC(=O)n1ccnc1C)=C\CC[C@@]1(C)O[C@@H]21,91.2%
12,CCn1cc(C(=O)O)c(=O)c2cc(F)c(N3CCN(CC(=O)Nc4ccc(C(C)=O)cc4)CC3)cc21,86.3%
13,COc1ccc(Cl)cc1NC(=O)c1cc2c([nH]1)-c1nc(NC(=O)C(C)(C)C)sc1CC2,57.7%
14,COc1ccccc1P(c1ccccc1OC)c1ccccc1OC,105%
15,Nc1nc(=S)ss1,103%
16,CCCOC(=O)c1ccc([N+](=O)[O-])o1,109%
17,O=C(CSc1nnc(-c2ccc(Cl)cc2)o1)Nc1ccc(C(=O)/C=C/c2ccccc2)cc1,107%
18,Cc1ccc(NC(=O)CN2CCOCC2)cc1Cl,92.8%
19,CCCCCC/C=N/Nc1ccc([N+](=O)[O-])cn1,99.1%

# System: NCI-H322M lung
# Assay: as above
# Conditions: 10 µM unless noted
row,SMILES,growth
1,O=[N+]([O-])c1cccc2cc(S(=O)(=O)O)ccc12,107%
2,COc1ccc(SC2c3ccc(O)cc3Oc3nc(N)c(C#N)c(N)c32)cc1 (stereo not drawn),79.2%
3,Nc1nccc2c1ccn2-c1cccc(NC(=O)c2ccc(N3CCOCC3)c(C(F)(F)F)c2)c1,35.3%
4,COc1ccc(OC)c(NCC(=O)n2nc(/C=C\c3ccc(O)c(OC)c3)cc2/C=C\c2ccc(O)c(OC)c2)c1,29.5%
5,O=C(Nc1ccc(-n2cc(-c3ccncc3)c(-c3ccc(O)c(Cl)c3)n2)cc1)c1cc(C(F)(F)F)cc(C(F)(F)F)c1,75.2%
6,CC(C)(C)OC(=O)N1CCN(CCn2cc(C(F)(F)F)c3c(Cl)ncnc32)CC1,96.2%
7,COc1cc([C@@H]2c3cc4c(cc3C(OC3O[C@@H]5COC(C)O[C@H]5[C@H](O)[C@H]3O)C3COC(=O)[C@@H]32)OCO4)cc(OC)c1O (stereo partly drawn),115%
8,CNCCCOc1c(Br)cc(CCNC(=O)/C(Cc2cc(Br)c(OC)c(Br)c2)=N/O)cc1Br,21%
9,CCCCCCCCN(CCCCCCCC)CC(O)c1cc(-c2ccccc2)nc2ccc(OC)cc12 (stereo not drawn),106%
10,CC(C)(C)NC(C1=CC(C)(C)c2ccccc2C1=O)c1ccccc1 (stereo not drawn),-1.08% (active)
11,CCOC(=O)C1CSC(C)(C(=O)OCC)N1 (stereo not drawn),104%
12,COc1ccc(-c2coc3c(CO)c(O)ccc3c2=O)cc1,52.9%
13,O=C(Cn1c2ccccc2c2ccncc21)N/N=C/c1c[nH]c2ccccc12,72.8%
14,CCCCC(=O)Nc1nc2ccc(SCCC)cc2s1,82.4%
15,O=C(COc1ccc(Cl)cc1Cl)N1N=C(c2ccc(Cl)cc2Cl)CC1(O)c1cc(F)c(Cl)cc1Cl (stereo not drawn),110%
16,Nc1nccc2c1ccn2-c1ccc(NC(=O)Nc2cccc(C(F)(F)F)c2)cc1,98.2%
17,COc1ccc(CNc2nc3ccccc3c3c(=O)c4ccccc4sc23)cc1OC,80.6%
18,O=C1CCC(=O)N1C1CCCCC1,81.5%
19,Nc1ccc(S(=O)(=O)Nc2ccnn2-c2ccccc2)cc1,95%
20,COc1ccc(C2=NN(C(=O)COc3ccc(Cl)cc3)C(O)(c3cc(F)c(Cl)cc3Cl)C2)cc1OC (stereo not drawn),88.8%

row,SMILES,growth
1,NCC(=O)NS(=O)(=O)OC[C@H]1O[C@@H](n2cnc3c(N)ncnc32)[C@H](O)[C@@H]1O,-1.74% (active)
2,CCCC(=O)Oc1ccc(/C(=C(\C)c2ccc(Cl)cc2)c2ccc(OCCN(CC)CC)cc2)cc1,24.1%
3,O=C(NCCNc1nccc(-c2c(-c3cccc(O)c3)nc3sccn23)n1)c1ccc(N2CCOCC2)c(C(F)(F)F)c1,102%
4,C#C[C@@]1(O)[C@@H](CO)O[C@@H](n2cc(Br)c3c(Cl)ccnc32)[C@@H]1O,11.7%
5,CN(C)c1ccc(/C=N/N=C(N)N)cc1,99.4%
6,C=C1c2c(Cl)ccc(O)c2C(O)=C2C(=O)[C@]3(O)C(O)=C(C(N)=O)C(=O)[C@@H](N(C)C)[C@@H]3[C@@H](O)[C@H]12,-2.1% (active)
7,O=C(Nc1ccccc1Cl)c1c[nH]c(=O)c(-c2ccc(N3CCCOC4(CC4)C3)cc2)c1,78%
8,Cc1ccc2oc(=O)cc(C3C(C#N)=C(N)Oc4c3ccc3ccccc43)c2c1 (stereo not drawn),89.2%
9,COc1ccc2c(-c3ccc(F)cc3)c(C#N)c(=NC(C)=O)oc2c1,58.2%
10,O=C(Nc1ccc(-n2ccc3c(NC(=O)c4ccccc4)ncnc32)cc1)c1cccc(C(F)(F)F)c1,62.9%
11,C=C1C(=O)O[C@H]2[C@H]1CC/C(COC(=O)n1ccnc1C)=C\CC[C@@]1(C)O[C@@H]21,98.3%
12,CCn1cc(C(=O)O)c(=O)c2cc(F)c(N3CCN(CC(=O)Nc4ccc(C(C)=O)cc4)CC3)cc21,101%
13,COc1ccc(Cl)cc1NC(=O)c1cc2c([nH]1)-c1nc(NC(=O)C(C)(C)C)sc1CC2,75.5%
14,COc1ccccc1P(c1ccccc1OC)c1ccccc1OC,87.5%
15,Nc1nc(=S)ss1,100%
16,CCCOC(=O)c1ccc([N+](=O)[O-])o1,108%
17,O=C(CSc1nnc(-c2ccc(Cl)cc2)o1)Nc1ccc(C(=O)/C=C/c2ccccc2)cc1,90.5%
18,Cc1ccc(NC(=O)CN2CCOCC2)cc1Cl,93.4%
19,CCCCCC/C=N/Nc1ccc([N+](=O)[O-])cn1,98.7%
